Screens: PubChem, National Center for Advancing Translational Sciences (NCATS)
HT1080 IDH1KD tx = qHTS for induction of synthetic lethality in tumor cells producing 2HG: qHTS for the HT-1080-IDH1KD cell line | HT-1080 IDH1 knockdown viability, ATP luminescence, 48 h | Potency, µM (highest dose often 46.1 µM), for inactives: top-dose activity, negative = toxicity, most hits filed as cytotoxic | actives 2% (n = 360,000) | AID 686971, 2013;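 also: potency is read from the fitted curve at half-maximal effect; 0% = DMSO wells and -100% = cell-free medium wells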
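% activity derives from luminescence (CellTiter-Glo), normalised to DMSO and no-cell wells. HT-1080-IDH1KD cells, 750/well, had 48 h compound exposure at 37 °C.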
DT40 TDP1 CPT = qHTS for Inhibitors of human tyrosyl-DNA phosphodiesterase 1 (TDP1): qHTS in cells in presence of CPT | Potency, µM (top dose mostly 46.2 µM), inactives show at the top dose activity change, negative = growth inhibition, usual class: inhibitors | actives 12% (n = 420,000) | AID 686979, 2013 | chicken DT40 Tdp1-/-;hTDP1 cells + 20 nM CPT, ATP luminescence, 48 h; also: potency is read from the fitted curve at half-maximal effect; nearly all actives have a fitted effect of over 55% in size
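Cell growth measured by CellTiter-Glo luminescence after a minimum 48 h, 37 C compound exposure with 20 nM CPT in Tdp1-knockout DT40 cells stably expressing hTDP1, seeded 400/well; qHTS titration format.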
HT1080NT lethal = qHTS for induction of synthetic lethality in tumor cells producing 2HG: qHTS for the HT-1080-NT fibrosarcoma cell line; HT-1080-NT fibrosarcoma viability, CellTiter-Glo ATP luminescence, 48 h; Potency, µM (titrated, usually from 46.1 µM), inactives show at the top dose activity, negative = less viability, actives largely listed as cytotoxic; AID 686970, 2013; actives 1.6% (n = 360,000);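 also: NT is the 2HG producing partner of a matched IDH1 knockdown line; potency is read from the fitted curve at half-maximal effect; 0% = DMSO-treated cells and -100% = media-only wells without cells; nearly all actives have a fitted effect of over 55% in size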
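A 48-hour cytotoxicity screen used HT-1080-NT cells plated 2 hours before compound delivery. ATP-based CellTiter-Glo luminescence measured viability, normalized to DMSO and no-cell controls.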
ALOX12 inh = Primary qHTS assay for inhibitors of human arachidonate 12S-lipoxygenase (ALOX12): Round 2; Polyunsaturated fatty acid lipoxygenase ALOX12 (Homo sapiens), P18054; purified 12hLO, xylenol orange hydroperoxide absorbance; Potency, µM (top dose mostly 108 µM), for the others: at the top dose activity change, negative = inhibition, actives largely listed as inhibitors; actives 1.1% (n = 580,000); AID 1671190, 2021; also: potency is read from the fitted curve at half-maximal effect
Target sequence (P18054 whole entry, looked up): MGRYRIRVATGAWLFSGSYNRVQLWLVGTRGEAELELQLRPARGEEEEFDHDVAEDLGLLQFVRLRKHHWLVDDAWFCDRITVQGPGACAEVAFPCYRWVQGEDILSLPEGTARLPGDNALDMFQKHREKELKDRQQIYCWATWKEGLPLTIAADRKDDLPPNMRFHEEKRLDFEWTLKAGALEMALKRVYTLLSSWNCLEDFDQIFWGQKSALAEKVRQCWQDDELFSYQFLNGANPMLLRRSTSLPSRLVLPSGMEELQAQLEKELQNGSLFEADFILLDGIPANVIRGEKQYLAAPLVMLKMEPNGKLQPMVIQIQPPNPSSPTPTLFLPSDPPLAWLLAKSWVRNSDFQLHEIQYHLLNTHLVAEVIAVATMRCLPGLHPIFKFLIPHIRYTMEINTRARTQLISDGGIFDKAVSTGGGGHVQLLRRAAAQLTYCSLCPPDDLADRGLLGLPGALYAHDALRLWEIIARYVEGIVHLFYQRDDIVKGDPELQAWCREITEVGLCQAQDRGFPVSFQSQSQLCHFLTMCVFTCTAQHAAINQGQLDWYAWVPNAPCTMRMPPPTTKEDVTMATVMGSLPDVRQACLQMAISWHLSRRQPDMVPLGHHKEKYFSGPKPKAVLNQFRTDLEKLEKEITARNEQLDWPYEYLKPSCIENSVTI
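Purified human 12hLO at 150 nM in 25 mM Hepes, 0.01% Triton X-100, pH 7.0, preincubated 15 min at room temperature with compound. Reaction started with 40 uM arachidonic acid, 30 min at room temperature. Hydroperoxide measured by Fe-xylenol orange, 573/405 nm absorbance ratio.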
DT40 TDP1 no CPT = qHTS for Inhibitors of human tyrosyl-DNA phosphodiesterase 1 (TDP1): qHTS in cells in absence of CPT. DT40 Tdp1-/- hTDP1 cells, no CPT, ATP luminescence, 48 h. Potency, µM (titrated, usually from 46.2 µM), without a hit: at the highest dose activity change, negative = growth inhibition, hits mostly inhibitors. actives 15% (n = 420,000). AID 686978, 2013; also: potency is read from the fitted curve at half-maximal effect; nearly all actives have a fitted effect of over 55% in size
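Compound effects on proliferation are scored in DT40 Tdp1-/-;hTDP1 cells in the absence of CPT. ATP levels (CellTiter-Glo luminescence) are recorded after a ≥48 hr, 37 °C incubation.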
IL1B secr inh = qHTS for Inhibitors of Inflammasome Signaling: IL-1-beta AlphaLISA Primary Screen. THP-1 LPS/ATP IL-1B secretion, AlphaLISA, 16 h; hits give low values. activity change, % at 57.5 µM. actives 4.7% (n = 360,000); in the data active = activity change below about -50%; inconclusive = mostly about -30% to -49%
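THP-1 cells pretreated 1 hr with compounds (up to 57.5 uM final), then stimulated with LPS (250 ng/mL final) plus ATP (1.25 mM final); secreted IL-1B measured by AlphaLISA after 16 hr, decreased signal indicating inhibition.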
* = called active by the depositor; i = inactive; ? = inconclusive; nt = no result shown; [ ] = remark or other dose. Only a selection was taken, and hits are over-represented in it overall. Unless noted, calls follow the shape of the dose curve; as a rule, active = well fitted curve in the direction sought with a large enough effect; inconclusive = small, poorly fitted or top-dose-only effect, or another doubt; inactive = no such curve, though single readings can be large; an effect the other way counts as inactive or inconclusive. Unless noted, % is scaled to controls: 0 for no effect and ±100 for the full control effect.

SMILES | HT1080 IDH1KD tx | DT40 TDP1 CPT | HT1080NT lethal | ALOX12 inh | DT40 TDP1 no CPT | IL1B secr inh
Cc1cccc(NC(=O)CSc2ccc(-c3ccccn3)nn2)c1 | nt | ? | nt | -1% | ? | nt
C=CCn1cc2c3c(cccc31)[C@H](CC(C)C)N[C@H](C(=O)N1CCN(C)CC1)C2 | nt | nt | nt | 94%[176 µM] | nt | nt
Cc1ccc2[nH]c(=O)c3cc(C(=O)N(C)Cc4ccco4)sc3c2c1 | -21% | ? | -25% | ? | ? | -7
O=C1c2[nH]nc(-c3ccc(F)cc3)c2C(c2ccccc2F)N1c1ccccc1 (stereo not given) | nt | ? | nt | ? | 21µM* | nt
COc1ccccc1C(=O)NNC(=S)NC(=O)c1cccs1 | nt | nt | nt | 95% | nt | nt
O=C(NC1CCCCC1)c1cccnc1Cl | nt | nt | nt | 16% | nt | nt
COc1ccc(CC(=O)Nc2sc3c(c2C(=O)Nc2ccccc2)CCCCC3)cc1 | nt | -69% | nt | -21% | ? | nt
CCOC(=O)C1=CN(Cc2ccc(OC)cc2)C=C(C(=O)OCC)C1c1cccs1 | 1% | ? | -4% | -18% | ? | -64*
Cc1ccc(NC(=S)Nc2ccccn2)c(C)c1 | -9% | 3.7µM* | ? | 11µM* | 5.2µM* | -11
CC1CCCC(C)N1S(=O)(=O)c1ccc(S(=O)(=O)NCCc2ccncc2)cc1 (stereo not given) | -2%[9.24 µM] | ? | -17% | 26% | ? | ?
COc1ccccc1NC(=S)NCc1ccccn1 | -12% | 2.3µM* | 19% | 1% | 4.1µM* | 0
Cc1oc(-c2nc(C#N)c(N3CCN(C)CC3)o2)cc1S(=O)(=O)N(C)C | nt | nt | nt | 4% | nt | nt
CCN(CC(=O)NC(C)(C)C)C(=O)c1ccc(C#N)cc1 | nt | nt | nt | 51% | nt | nt
Cn1ccnc1C(NCC(O)COCc1cccs1)c1ccccc1 (stereo not given) | nt | nt | nt | 61% | nt | nt
Cc1nn(Cc2ccc([N+](=O)[O-])cc2)c(=O)n1-c1ccccc1 | -16% | -10% | -7% | 0% | -8% | 6
CCOC(=O)c1ccc(N2C(=O)c3n[nH]c(C)c3C2c2cccnc2)cc1 (stereo not given) | 7% | -26% | 1% | 31% | -24% | -3
COc1cc(OC)cc(C(=O)N2CC(c3noc(-c4ccccc4)n3)C2)c1 | nt | nt | nt | 41% | nt | nt
CCCC(=O)N(C)CCOc1ccccc1 | nt | nt | nt | -1% | nt | nt
CC(=O)c1ccc(N2CCN(C(=O)C(=O)c3cn(CC(=O)N4CCCCCC4)c4ccccc34)CC2)cc1 | -1% | 23µM* | 3% | 0% | 13µM* | i
C/C=C/c1ccc(OCC(=O)OCC(=O)c2ccc3c(c2)OCO3)c(OC)c1 | nt | nt | nt | -42% | nt | nt
O=CN1CCCC(n2cnc3cccnc32)C1 (stereo not given) | nt | nt | nt | 50%[176 µM] | nt | nt
COc1ccc2cc(C(=O)/C=C/c3ccc(C(=O)O)cc3)ccc2c1 | nt | nt | nt | -21% | nt | nt
S=C(NCCc1ccccn1)Nc1ccc(Cl)cc1 | 18% | 18µM* | 13% | -19% | 18µM* | -2
CCCCN(C)c1c(C)nc2ccc(C(=O)NCc3ccc(OC)cc3)cn12 | -18% | 13µM* | ? | -29% | 13µM* | ?
N#Cc1ccc(COc2ccccc2C(N)=O)cc1 | nt | nt | nt | 67% | nt | nt
SMILES | HT1080 IDH1KD tx | DT40 TDP1 CPT | HT1080NT lethal | ALOX12 inh | DT40 TDP1 no CPT | IL1B secr inh
CC(C)C1C(=O)N(Cc2cn(CCC3OCCCO3)nn2)CCS(=O)(=O)N1Cc1ccc(-c2ccc(Cl)c(Cl)c2)cc1 (stereo not given) | ? | 23µM* | 16µM* | 4% | 18µM* | -80*
N#CC1(NC(=O)CSc2ccc3ccccc3n2)CCCCC1 | nt | nt | nt | 7% | nt | nt
Cc1occc1C(=O)N/N=C/C1=C(N2CCOCC2)C(=C/c2ccc(Cl)cc2Cl)/CC1 | -1% | 5.8µM* | 9% | -17% | 7.3µM* | -7
COc1ccccc1NC(=O)CCc1nc2sc3c(c2c(=O)[nH]1)CCCC3 | -19% | 12µM* | -27% | ? | 2.9µM* | 23
Cc1cc(Nc2cccc(Cl)c2)c2ccccc2n1 | -2% | 21µM* | -11% | 2% | 23µM* | ?
CCOC(=O)C1CCN(C(c2ccccc2)c2c(O)cc(C)n(Cc3ccccc3)c2=O)CC1 (stereo not given) | nt | nt | nt | -5% | nt | nt
CCOc1ccc(C(=O)NC(Cc2ccccc2)C(=O)OC)cc1 (stereo not given) | 13% | -22% | 5% | ? | 5% | 13
COc1ccc(NC(=O)CCn2ccn3nc4c(c3c2=O)CCCC4)cc1OC | nt | nt | nt | 37% | nt | nt
Cc1cccc(OCc2nnc(SCC(=O)Nc3ccc(C)cc3C)o2)c1 | nt | -21% | nt | 35µM* | ? | nt
CC(=O)C1=CCC(c2ccc(C)cc2)N(S(=O)(=O)c2ccc(Cl)cc2)C1 (stereo not given) | ? | ? | -26% | -1% | 16µM* | ?
O=C(O)c1cc(N2N=C(C(F)(F)F)/C(=C/C=C/c3ccco3)C2=O)ccc1Cl | -1% | ? | -4% | 5.6µM* | 18µM* | 16
CC1(C(=O)NCc2cccnc2)CCc2cnc(NCc3ccccc3)nc21 (stereo not given) | nt | nt | nt | 8%[176 µM] | nt | nt
Cc1ccc(-c2noc(CSc3nnc4ccccn34)n2)cc1F | nt | nt | nt | -3% | nt | nt
CCn1cnc2cc(NCc3nc4ccccc4n3C)ccc21 | -14% | -15% | 8% | 1% | ? | -6
CC(C)=CCCC1(C)C=Cc2c(c(C)cc3c2[nH]c2cc(O)ccc23)O1 (stereo not given) | ? | ? | ? | ? | 16µM* | -74*
CCNC(=S)N/N=C(\C)c1ccc2ccccc2c1OC(F)F | -17% | 23µM* | -19% | 40µM* | 16µM* | 32
COc1ccccc1CNC(=O)c1ccc2nc(C)c(N(C)Cc3ccc(NC(C)=O)cc3)n2c1 | 4% | 16µM* | 19% | ? | 15µM* | -22
CCOC(=O)CSC1=NC(=O)CS1 | -2% | 10µM* | -2% | 0% | ? | -14
COCCCNCc1cccc2ccccc12 | nt | nt | nt | -54% | nt | nt
Cc1c(C(O)CN2CCN(Cc3ccc4c(c3)OCO4)CC2)c2ccccc2n1C (stereo not given) | 11µM* | ? | ? | 45µM* | -30% | -10
